Laboratory results reported in article PMC7862700, “An all-to-all approach to the identification of sequence-specific readers for epigenetic DNA modifications on cytosine”.

Legend:
Experiment in all cases: DAPPL (digital affinity profiling via proximity ligation, sequencing); 10 mM Tris-HCl pH 7.5, 50 mM NaCl, 1 mM DTT, 4% glycerol, room temperature, 30 min; GST-TFs on glutathione beads, 16-mer random dsDNA library, 0.1% formaldehyde crosslink after washing; high values mean tight binding
FLI1 = target: T1, FLI1 (Homo sapiens, UniProt Q01543 1-452); details: protein: recombinant; tags: N-terminal GST; dsDNA, one strand shown
T1 sequence: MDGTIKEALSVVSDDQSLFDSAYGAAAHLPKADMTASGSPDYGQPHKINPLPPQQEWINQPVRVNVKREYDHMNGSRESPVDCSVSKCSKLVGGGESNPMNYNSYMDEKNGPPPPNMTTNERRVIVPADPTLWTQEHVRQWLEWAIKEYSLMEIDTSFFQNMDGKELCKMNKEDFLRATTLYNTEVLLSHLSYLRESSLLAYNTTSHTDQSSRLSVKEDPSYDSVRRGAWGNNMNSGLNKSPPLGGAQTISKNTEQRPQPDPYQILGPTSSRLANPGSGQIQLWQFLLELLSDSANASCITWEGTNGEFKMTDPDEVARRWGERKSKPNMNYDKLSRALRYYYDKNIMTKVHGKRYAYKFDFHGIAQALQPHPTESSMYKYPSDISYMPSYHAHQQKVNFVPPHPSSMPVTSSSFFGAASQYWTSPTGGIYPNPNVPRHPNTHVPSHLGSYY
Outline: (§1)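 GST fusions of human transcription factors were expressed in yeast and captured with glutathione beads. Once given DNA barcodes and pooled alongside a tag-only sample, they were incubated for 30 min at room temperature with 200 nmole of a random double-stranded 16-mer DNA library in Tris/NaCl/DTT/glycerol buffer, then washed, crosslinked (0.1% formaldehyde), proximity-ligated, PCR-amplified and sequenced on an Illumina NextSeq500. The binding signal of each hexamer is its read frequency for a factor divided by its frequency for the tag-only sample.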

ELK1 = target: T2, ELK1 (Homo sapiens, UniProt P19419 1-428); details: protein: recombinant; tags: N-terminal GST; dsDNA, one strand shown
T2 sequence: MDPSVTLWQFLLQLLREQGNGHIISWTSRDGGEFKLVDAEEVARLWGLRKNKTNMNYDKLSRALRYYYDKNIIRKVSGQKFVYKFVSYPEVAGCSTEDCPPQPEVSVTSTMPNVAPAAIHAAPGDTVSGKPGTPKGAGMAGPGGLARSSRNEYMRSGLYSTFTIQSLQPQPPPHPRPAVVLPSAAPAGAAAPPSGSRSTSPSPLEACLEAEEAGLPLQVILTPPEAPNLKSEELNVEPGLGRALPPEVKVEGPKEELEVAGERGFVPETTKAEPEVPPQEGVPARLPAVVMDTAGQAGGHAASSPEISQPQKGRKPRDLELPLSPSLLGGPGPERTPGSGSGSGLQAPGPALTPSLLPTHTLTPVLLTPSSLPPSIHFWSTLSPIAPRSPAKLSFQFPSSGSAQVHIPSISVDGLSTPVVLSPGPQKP
Outline: as §1

GABPA = target: T3, GABPA (Homo sapiens, UniProt Q06546 1-454); details: protein: recombinant; tags: N-terminal GST; dsDNA, one strand shown
T3 sequence: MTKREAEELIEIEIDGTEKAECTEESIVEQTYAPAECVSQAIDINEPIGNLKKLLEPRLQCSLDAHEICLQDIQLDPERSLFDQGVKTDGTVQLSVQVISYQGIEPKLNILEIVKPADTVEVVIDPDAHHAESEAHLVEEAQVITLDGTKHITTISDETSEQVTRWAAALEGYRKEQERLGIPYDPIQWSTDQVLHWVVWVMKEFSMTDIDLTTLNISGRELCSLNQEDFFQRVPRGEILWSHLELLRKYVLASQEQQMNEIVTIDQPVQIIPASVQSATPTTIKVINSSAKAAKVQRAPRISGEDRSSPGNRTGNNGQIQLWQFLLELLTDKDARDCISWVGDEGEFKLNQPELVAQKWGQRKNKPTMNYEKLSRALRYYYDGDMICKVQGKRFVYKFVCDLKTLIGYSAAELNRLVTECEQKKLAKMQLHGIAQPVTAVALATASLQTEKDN
Outline: as §1

ERG = target: T4, ERG (Homo sapiens, UniProt P11308 1-479); details: protein: recombinant; tags: N-terminal GST; dsDNA, one strand shown
T4 sequence: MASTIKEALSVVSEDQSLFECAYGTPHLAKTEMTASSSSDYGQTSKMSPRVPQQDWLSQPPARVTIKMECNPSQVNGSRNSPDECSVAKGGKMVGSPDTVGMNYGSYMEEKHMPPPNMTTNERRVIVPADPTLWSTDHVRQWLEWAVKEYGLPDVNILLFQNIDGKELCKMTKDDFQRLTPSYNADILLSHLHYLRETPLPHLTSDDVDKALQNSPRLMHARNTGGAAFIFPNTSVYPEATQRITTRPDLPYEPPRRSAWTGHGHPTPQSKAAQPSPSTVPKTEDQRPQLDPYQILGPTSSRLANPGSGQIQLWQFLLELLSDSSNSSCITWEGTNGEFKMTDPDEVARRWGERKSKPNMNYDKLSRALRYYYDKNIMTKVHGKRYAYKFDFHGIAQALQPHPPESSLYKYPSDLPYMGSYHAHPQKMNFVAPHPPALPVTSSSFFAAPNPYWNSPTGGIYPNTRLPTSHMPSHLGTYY
Outline: as §1

ELF1 = ELF1 (Homo sapiens, UniProt P32519 1-619); details: protein: recombinant; tags: N-terminal GST; dsDNA, one strand shown
Outline: as §1

EHF = target: T5, EHF (Homo sapiens, UniProt Q9NZC4 1-300); details: protein: recombinant; tags: N-terminal GST; dsDNA, one strand shown
T5 sequence: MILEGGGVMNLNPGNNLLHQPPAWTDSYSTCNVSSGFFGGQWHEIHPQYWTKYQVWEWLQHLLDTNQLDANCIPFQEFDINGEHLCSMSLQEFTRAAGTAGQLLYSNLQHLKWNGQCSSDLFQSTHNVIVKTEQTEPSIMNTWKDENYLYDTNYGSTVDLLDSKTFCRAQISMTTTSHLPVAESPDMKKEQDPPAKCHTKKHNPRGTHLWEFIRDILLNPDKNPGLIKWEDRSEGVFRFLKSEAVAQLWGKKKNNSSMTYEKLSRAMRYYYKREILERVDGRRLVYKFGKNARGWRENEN
Outline: as §1

SPI1 = SPI1 (Homo sapiens, UniProt P17947 1-270); details: protein: recombinant; tags: N-terminal GST; dsDNA, one strand shown
Outline: as §1

SPIB = SPIB (Homo sapiens, UniProt Q01892 1-262); details: protein: recombinant; tags: N-terminal GST; dsDNA, one strand shown
Outline: as §1

ELK3 = target: T6, ELK3 (Homo sapiens, UniProt P41970 1-407); details: protein: recombinant; tags: N-terminal GST; dsDNA, one strand shown
T6 sequence: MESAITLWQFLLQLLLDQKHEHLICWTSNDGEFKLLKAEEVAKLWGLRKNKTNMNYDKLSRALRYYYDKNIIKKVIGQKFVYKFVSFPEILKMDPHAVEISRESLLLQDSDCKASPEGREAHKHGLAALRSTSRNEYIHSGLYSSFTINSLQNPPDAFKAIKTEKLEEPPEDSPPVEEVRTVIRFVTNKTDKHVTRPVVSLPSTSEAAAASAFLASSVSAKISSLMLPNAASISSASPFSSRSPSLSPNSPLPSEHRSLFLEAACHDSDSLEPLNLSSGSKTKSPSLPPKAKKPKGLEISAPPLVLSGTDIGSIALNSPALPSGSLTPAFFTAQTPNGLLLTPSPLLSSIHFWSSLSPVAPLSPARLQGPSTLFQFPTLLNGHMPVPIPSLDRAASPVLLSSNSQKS
Outline: as §1

FEV = target: T7, FEV (Homo sapiens, UniProt Q99581 1-238); details: protein: recombinant; tags: N-terminal GST; dsDNA, one strand shown
T7 sequence: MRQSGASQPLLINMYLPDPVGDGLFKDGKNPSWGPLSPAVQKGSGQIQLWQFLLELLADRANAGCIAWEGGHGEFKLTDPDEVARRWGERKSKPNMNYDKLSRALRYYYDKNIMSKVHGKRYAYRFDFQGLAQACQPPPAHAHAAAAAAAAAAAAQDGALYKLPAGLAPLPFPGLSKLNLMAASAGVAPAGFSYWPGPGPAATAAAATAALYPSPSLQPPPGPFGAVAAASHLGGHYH
Outline: as §1

ETV5 = ETV5 (Homo sapiens, UniProt P41161 1-510); details: protein: recombinant; tags: N-terminal GST; dsDNA, one strand shown
Outline: as §1

HSF1 = HSF1 (Homo sapiens, UniProt Q00613 1-529); details: protein: recombinant; tags: N-terminal GST; chain copies: 3; dsDNA, one strand shown
Outline: as §1

SPIC = target: T8, SPIC (Homo sapiens, UniProt Q8N5J4 1-248); details: protein: recombinant; tags: N-terminal GST; dsDNA, one strand shown
T8 sequence: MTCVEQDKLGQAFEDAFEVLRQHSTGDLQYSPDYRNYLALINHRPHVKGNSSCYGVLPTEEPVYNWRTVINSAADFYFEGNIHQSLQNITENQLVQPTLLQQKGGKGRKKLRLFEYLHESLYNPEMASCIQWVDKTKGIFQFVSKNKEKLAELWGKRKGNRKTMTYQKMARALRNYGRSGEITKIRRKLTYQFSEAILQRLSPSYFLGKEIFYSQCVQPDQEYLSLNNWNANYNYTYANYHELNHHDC
Outline: as §1

ELF4 = ELF4 (Homo sapiens, UniProt Q99607 1-663); details: protein: recombinant; tags: N-terminal GST; dsDNA, one strand shown
Outline: as §1

ELK4 = target: T9, ELK4 (Homo sapiens, UniProt P28324-2 1-405); details: protein: recombinant; tags: N-terminal GST; dsDNA, one strand shown
T9 sequence: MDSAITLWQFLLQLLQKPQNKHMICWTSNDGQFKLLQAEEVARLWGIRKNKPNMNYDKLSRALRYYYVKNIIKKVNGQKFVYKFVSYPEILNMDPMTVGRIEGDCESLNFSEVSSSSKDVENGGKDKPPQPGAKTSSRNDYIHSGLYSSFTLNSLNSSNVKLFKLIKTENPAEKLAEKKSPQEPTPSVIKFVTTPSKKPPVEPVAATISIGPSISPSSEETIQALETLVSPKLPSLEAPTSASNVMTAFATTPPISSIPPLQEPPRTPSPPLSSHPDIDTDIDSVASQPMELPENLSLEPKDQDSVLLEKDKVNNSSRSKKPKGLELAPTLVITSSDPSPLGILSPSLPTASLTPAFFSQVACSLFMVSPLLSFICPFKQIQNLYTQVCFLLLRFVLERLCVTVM
Outline: as §1

ETV2 = target: T10, ETV2 (Homo sapiens, UniProt O00321 1-342); details: protein: recombinant; tags: N-terminal GST; dsDNA, one strand shown
T10 sequence: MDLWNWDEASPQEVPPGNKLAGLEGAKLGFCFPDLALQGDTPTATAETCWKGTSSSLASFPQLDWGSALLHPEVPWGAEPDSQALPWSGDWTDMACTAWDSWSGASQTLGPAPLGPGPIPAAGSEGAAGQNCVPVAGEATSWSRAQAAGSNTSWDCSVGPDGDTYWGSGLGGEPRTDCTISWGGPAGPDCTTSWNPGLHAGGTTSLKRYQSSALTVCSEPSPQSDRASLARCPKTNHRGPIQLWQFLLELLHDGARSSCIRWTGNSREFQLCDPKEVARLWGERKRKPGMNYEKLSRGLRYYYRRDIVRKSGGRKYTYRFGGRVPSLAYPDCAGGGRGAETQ
Outline: as §1

ELF3 = target: T11, ELF3 (Homo sapiens, UniProt P78545 1-371); details: protein: recombinant; tags: N-terminal GST; dsDNA, one strand shown
T11 sequence: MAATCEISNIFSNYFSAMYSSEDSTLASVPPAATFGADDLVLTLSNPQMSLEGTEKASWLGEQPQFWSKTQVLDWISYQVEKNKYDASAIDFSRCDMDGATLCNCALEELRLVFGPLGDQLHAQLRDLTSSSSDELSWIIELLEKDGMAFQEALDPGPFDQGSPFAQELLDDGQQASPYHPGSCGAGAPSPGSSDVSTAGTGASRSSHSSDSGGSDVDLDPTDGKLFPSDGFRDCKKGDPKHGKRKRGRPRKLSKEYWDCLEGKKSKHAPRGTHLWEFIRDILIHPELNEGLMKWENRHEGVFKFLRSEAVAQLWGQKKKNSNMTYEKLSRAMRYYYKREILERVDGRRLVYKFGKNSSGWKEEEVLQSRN
Outline: as §1

CRX = CRX (Homo sapiens, UniProt O43186 1-299); details: protein: recombinant; tags: N-terminal GST; dsDNA, one strand shown
Outline: as §1

ETV1 = ETV1 (Homo sapiens, UniProt P50549 1-477); details: protein: recombinant; tags: N-terminal GST; dsDNA, one strand shown
Outline: as §1

Chain of ELF1 (P32519 whole entry): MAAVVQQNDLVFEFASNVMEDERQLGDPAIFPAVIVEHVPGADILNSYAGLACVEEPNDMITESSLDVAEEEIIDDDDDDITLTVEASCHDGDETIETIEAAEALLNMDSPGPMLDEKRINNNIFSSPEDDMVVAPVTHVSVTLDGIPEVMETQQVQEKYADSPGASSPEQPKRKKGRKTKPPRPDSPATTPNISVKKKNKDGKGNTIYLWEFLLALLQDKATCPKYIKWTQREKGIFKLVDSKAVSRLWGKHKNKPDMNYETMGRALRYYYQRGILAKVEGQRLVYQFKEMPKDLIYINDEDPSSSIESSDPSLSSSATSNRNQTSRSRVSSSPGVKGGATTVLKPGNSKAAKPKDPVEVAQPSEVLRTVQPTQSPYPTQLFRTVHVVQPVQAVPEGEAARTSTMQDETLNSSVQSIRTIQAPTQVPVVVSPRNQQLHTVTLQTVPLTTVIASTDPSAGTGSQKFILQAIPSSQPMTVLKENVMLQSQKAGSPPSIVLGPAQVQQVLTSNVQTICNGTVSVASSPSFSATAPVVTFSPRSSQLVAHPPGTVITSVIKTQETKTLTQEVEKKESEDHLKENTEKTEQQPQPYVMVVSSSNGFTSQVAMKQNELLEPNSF
Chain of HSF1 (Q00613 whole entry): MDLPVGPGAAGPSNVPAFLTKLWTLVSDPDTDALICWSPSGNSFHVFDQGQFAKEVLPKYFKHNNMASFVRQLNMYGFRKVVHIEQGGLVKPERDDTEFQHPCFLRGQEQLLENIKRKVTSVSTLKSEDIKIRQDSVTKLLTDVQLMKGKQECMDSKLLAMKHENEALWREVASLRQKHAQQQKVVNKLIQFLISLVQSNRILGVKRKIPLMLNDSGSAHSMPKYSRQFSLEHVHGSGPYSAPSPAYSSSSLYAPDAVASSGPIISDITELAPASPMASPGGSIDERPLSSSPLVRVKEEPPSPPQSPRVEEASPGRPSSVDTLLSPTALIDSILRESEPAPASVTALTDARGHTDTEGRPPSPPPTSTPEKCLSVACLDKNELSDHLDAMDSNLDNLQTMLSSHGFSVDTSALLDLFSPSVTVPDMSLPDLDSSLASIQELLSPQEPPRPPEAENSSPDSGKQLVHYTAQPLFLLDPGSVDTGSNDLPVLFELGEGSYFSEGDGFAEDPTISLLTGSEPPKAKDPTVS
Chain of ELF4 (Q99607 whole entry): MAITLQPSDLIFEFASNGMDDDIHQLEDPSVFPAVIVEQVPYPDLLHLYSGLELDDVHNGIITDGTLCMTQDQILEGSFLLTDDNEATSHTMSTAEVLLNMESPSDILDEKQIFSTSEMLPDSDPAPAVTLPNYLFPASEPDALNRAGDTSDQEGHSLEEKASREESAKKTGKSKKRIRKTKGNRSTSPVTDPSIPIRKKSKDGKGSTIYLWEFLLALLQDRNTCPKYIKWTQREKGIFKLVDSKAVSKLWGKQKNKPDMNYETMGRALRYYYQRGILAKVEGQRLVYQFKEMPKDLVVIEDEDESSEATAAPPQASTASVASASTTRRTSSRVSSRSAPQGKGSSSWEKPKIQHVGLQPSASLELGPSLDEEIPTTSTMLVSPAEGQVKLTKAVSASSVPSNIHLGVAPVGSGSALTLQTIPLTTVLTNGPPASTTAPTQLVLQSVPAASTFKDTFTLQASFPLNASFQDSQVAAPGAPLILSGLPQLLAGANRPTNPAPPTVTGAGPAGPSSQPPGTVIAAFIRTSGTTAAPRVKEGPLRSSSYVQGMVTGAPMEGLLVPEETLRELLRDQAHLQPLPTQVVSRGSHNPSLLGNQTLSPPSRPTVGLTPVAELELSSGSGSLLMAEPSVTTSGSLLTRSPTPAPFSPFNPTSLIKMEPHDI
Chain of ETV5 (P41161 whole entry): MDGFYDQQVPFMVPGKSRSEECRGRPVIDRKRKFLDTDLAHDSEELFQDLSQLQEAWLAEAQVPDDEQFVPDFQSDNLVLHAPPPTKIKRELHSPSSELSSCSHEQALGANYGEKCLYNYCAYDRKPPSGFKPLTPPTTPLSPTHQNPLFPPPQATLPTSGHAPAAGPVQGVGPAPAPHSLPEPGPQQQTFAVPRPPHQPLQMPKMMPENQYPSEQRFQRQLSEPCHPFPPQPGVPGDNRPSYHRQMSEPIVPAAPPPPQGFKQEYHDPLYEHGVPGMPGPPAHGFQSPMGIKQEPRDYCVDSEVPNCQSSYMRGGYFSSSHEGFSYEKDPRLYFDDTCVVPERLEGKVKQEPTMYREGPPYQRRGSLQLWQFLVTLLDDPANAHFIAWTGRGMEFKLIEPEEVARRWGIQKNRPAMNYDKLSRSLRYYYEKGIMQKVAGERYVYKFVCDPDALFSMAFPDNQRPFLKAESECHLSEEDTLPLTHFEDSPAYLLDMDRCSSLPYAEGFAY
Chain of ETV1 (P50549 whole entry): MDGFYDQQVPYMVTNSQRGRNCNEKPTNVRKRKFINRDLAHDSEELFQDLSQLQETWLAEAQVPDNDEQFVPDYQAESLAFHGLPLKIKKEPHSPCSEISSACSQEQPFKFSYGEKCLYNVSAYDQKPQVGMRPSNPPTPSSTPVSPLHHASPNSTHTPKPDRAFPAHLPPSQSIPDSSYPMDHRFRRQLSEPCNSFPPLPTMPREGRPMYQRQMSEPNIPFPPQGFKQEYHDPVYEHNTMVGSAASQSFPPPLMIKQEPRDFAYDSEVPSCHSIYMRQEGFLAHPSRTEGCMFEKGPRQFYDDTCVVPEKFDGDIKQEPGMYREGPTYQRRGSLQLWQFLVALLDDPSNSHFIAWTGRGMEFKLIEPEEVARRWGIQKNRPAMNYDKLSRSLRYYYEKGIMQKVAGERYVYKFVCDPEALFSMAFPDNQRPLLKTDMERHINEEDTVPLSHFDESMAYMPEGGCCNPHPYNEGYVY
Chain of CRX (O43186 whole entry): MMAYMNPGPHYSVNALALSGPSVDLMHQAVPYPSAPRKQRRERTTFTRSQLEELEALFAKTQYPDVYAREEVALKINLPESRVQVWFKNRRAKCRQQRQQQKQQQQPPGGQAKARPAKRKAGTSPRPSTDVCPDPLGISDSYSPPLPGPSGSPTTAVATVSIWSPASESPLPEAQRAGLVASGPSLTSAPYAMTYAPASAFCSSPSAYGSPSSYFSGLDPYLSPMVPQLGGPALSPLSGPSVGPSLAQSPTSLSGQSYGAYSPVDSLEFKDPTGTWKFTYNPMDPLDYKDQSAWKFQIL
Chain of SPIB (Q01892 whole entry): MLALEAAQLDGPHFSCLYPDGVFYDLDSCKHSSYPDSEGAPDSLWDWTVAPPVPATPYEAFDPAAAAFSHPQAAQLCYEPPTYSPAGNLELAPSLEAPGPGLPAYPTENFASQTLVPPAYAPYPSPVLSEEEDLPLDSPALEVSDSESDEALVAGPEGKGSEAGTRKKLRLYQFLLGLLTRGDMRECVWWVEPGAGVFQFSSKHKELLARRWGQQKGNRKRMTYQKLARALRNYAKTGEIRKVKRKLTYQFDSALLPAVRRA

With TTTGTT the binding signal (FLI1) was 1.26 fold enrichment (6-mer frequency, TF over GST control), the binding signal (ELK1) was 1.29 fold enrichment (6-mer frequency, TF over GST control) and the binding signal (GABPA) was 1.31 fold enrichment (6-mer frequency, TF over GST control). The binding signal (ERG) was 1.28 fold enrichment (6-mer frequency, TF over GST control), the binding signal (ELF1) was 1.29 fold enrichment (6-mer frequency, TF over GST control) and the binding signal (EHF) was 1.35 fold enrichment (6-mer frequency, TF over GST control). For the same sequence, the binding signal (SPI1) was 1.22 fold enrichment (6-mer frequency, TF over GST control), the binding signal (SPIB) was 1.17 fold enrichment (6-mer frequency, TF over GST control) and the binding signal (ELK3) was 1.3 fold enrichment (6-mer frequency, TF over GST control). For the same sequence, the binding signal (FEV) was 1.19 fold enrichment (6-mer frequency, TF over GST control), the binding signal (ETV5) was 1.25 fold enrichment (6-mer frequency, TF over GST control) and the binding signal (HSF1) was 1.3 fold enrichment (6-mer frequency, TF over GST control). The binding signal (SPIC) was 1.29 fold enrichment (6-mer frequency, TF over GST control), the binding signal (ELF4) was 1.3 fold enrichment (6-mer frequency, TF over GST control) and the binding signal (ELK4) was 1.46 fold enrichment (6-mer frequency, TF over GST control). For the same sequence, the binding signal (ETV2) was 1.33 fold enrichment (6-mer frequency, TF over GST control), the binding signal (ELF3) was 1.35 fold enrichment (6-mer frequency, TF over GST control) and the binding signal (CRX) was 1.46 fold enrichment (6-mer frequency, TF over GST control). The binding signal (ETV1) was 1.25 fold enrichment (6-mer frequency, TF over GST control).
